Assay results reported in PubChem BioAssay AID1159580 (chemical genetic matrix, 2015).
Screen size: about 5,500 compounds; about 2,000 (36%) were called active. Another 18% or so got no clear call; they are omitted. Cut-off read from the data, not from the text of the source: active = normalized growth mostly below about 0.91 (no sharp cut-off); inconclusive = no clear call, values can overlap the other calls; inactive = mostly above about 0.92. Some of the results follow.

Assay: chemical genetic growth profiling, strain panel (AID 1159580);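 note: tested at 20 µM; growth read once vehicle control cultures reached saturation at 30 °C; 1 = growth at the plate median or of vehicle wells; lower values mean less growth of the strain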
Settings: S. cerevisiae deletion strains, growth OD

Measured: normalized growth

CC1=C(/C=C/C(C)=C/C=C/C(C)=C/C=C/C=C(C)/C=C/C=C(C)/C=C/C(=O)[C@]2(C)C[C@@H](O)CC2(C)C)C(C)(C)C[C@H](O)C1
active: locus YNL248C, strain rpa49, hits give low values 1.12 [resistant]
inactive: locus YAL021C, strain ccr4, hits give low values 1.05 | locus YAL026C, strain drs2, hits give low values 1.06 | locus YAL030W, strain snc1, hits give low values 1.01 | locus YBL061C, strain skt5, hits give low values 1.03 | locus YBR009C, strain hhf1, hits give low values 0.996 | locus YBR023C, strain chs3, hits give low values 1.03 | locus YBR171W, strain sec66, hits give low values 1.03 | locus YBR231C, strain swc5, hits give low values 0.995 | locus YBR279W, strain paf1, hits give low values 1.05 | locus YCL011C, strain gbp2, hits give low values 1.01 | locus YCL016C, strain dcc1, hits give low values 1.02 | locus YCL069W, strain vba3, hits give low values 1.04 | locus YCR088W, strain abp1, hits give low values 1.02 | locus YDL005C, strain med2, hits give low values 1.03 | locus YDL040C, strain nat1, hits give low values 1.02 | locus YDR001C, strain nth1, hits give low values 1.02 | locus YDR069C, strain doa4, hits give low values 1.05 | locus YDR137W, strain rgp1, hits give low values 1.05 | locus YDR159W, strain sac3, hits give low values 0.98 | locus YDR195W, strain ref2 0.978 | locus YDR297W, strain sur2, hits give low values 1.02 | locus YDR334W, strain swr1, hits give low values 1.02 | locus YDR335W, strain msn5, hits give low values 1.03 | locus YDR392W, strain spt3, hits give low values 0.984 | locus YEL003W, strain gim4, hits give low values 0.997 | locus YEL037C, strain rad23, hits give low values 1.02 | locus YEL061C, strain CIN8 (second series), hits give low values 1.04 | locus YER015W, strain faa2, hits give low values 1.04 | locus YER016W, strain bim1, hits give low values 1.03 | locus YER111C, strain swi4, hits give low values 1.03 | locus YER155C, strain BEM2 (second series), hits give low values 1.03 | locus YFR010W, strain ubp6, hits give low values 1.02 | locus YGL167C, strain pmr1, hits give low values 1.03 | locus YGL173C, strain kem1, hits give low values 1 | locus YGL227W, strain vid30, hits give low values 1.02 | locus YGL240W, strain doc1, hits give low values 0.968 | locus YGL253W, strain hxk2, hits give low values 1.03 | locus YHR013C, strain ard1, hits give low values 1.03 | locus YHR027C, strain rpn1, hits give low values 1 | locus YHR030C, strain SLT2, hits give low values 0.991 | locus YHR079C, strain IRE1, hits give low values 0.987 | locus YHR142W, strain chs7, hits give low values 1.06 | locus YJL092W, strain hpr5, hits give low values 1.02 | locus YJL095W, strain BCK1 (second series), hits give low values 1.02 | locus YJL095W, strain BCK1, hits give low values 1.01 | locus YJL115W, strain asf1, hits give low values 1.02 | locus YJL129C, strain trk1, hits give low values 1.05 | locus YJL154C, strain vps35, hits give low values 1.01 | locus YJL164C, strain tpk1, hits give low values 1.02 | locus YJL166W, strain qcr8, hits give low values 1.04 | locus YJR066W, strain TOR1, hits give low values 0.942 | locus YKL160W, strain elf1, hits give low values 1.02 | locus YKR026C, strain gcn3, hits give low values 1.04 | locus YKR091W, strain srl3, hits give low values 1.01 | locus YLL001W, strain dnm1, hits give low values 1 | locus YLL026W, hits give low values 1.02 | locus YLL041C, strain sdh2, hits give low values 1.03 | locus YLR027C, strain aat2, hits give low values 1.02 | locus YLR113W, strain HOG1, hits give low values 0.991 | locus YLR221C, strain rsa3, hits give low values 1 | locus YLR258W, strain gsy2, hits give low values 1.02 | locus YLR262C, strain YPT6 (second series), hits give low values 1.02 | locus YLR320W, strain mms22, hits give low values 0.981 | locus YLR342W, strain FKS1, hits give low values 1.04 | locus YLR357W, strain rsc2, hits give low values 1.06 | locus YLR370C, strain arc18, hits give low values 1.02 | locus YLR384C, strain iki3, hits give low values 1.01 | locus YML120C, strain ndi1, hits give low values 0.986 | locus YMR058W, strain fet3, hits give low values 1.05 | locus YMR125W, strain sto1, hits give low values 1.02 | locus YMR129W, hits give low values 1.02 | locus YMR205C, strain PFK2, hits give low values 0.995 | locus YMR231W, strain pep5, hits give low values 1.04 | locus YNL071W, strain lat1, hits give low values 1.03 | locus YNL183C, strain NPR1, hits give low values 0.944 | locus YNL209W, strain ssb2, hits give low values 1.02 | locus YNL322C, strain KRE1 (second series), hits give low values 1.03 | locus YNR049C, strain mso1, hits give low values 1.01 | locus YOR001W, strain rrp6, hits give low values 1.01 | locus YOR070C, strain gyp1, hits give low values 1.02 | locus YOR080W, strain dia2, hits give low values 1.03 | locus YOR083W, strain WHI5, hits give low values 0.993 | locus YOR106W, strain vam3, hits give low values 1.05 | locus YOR231W, strain MKK1, hits give low values 1.01 | locus YOR265W, strain rbl2, hits give low values 1.02 | locus YOR270C, strain vph1, hits give low values 1.16 | locus YOR290C, strain snf2, hits give low values 1.04 | locus YPL051W, strain arl3, hits give low values 1.06 | locus YPL078C, strain atp4, hits give low values 1.05 | locus YPL106C, strain sse1, hits give low values 1.05 | locus YPL240C, strain hsp82, hits give low values 1.01 | locus YPL256C, strain CLN2, hits give low values 0.995
